M1 ag – human M1 muscarinic receptor agonism; P11229; CHO-K1 hM1, Fluo-8 calcium fluorescence, agonist mode; 0% DMSO, 100% acetylcholine EC100; activation, % at 3 µM; actives 0.33% (n = 360,000);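 active = activation above the run's mean compound activation plus 3 SD, cut at about 16% in these data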;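 also: peak over basal fluorescence ratio within a 140 s kinetic read after compound addition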
Target sequence (P11229 whole entry, looked up): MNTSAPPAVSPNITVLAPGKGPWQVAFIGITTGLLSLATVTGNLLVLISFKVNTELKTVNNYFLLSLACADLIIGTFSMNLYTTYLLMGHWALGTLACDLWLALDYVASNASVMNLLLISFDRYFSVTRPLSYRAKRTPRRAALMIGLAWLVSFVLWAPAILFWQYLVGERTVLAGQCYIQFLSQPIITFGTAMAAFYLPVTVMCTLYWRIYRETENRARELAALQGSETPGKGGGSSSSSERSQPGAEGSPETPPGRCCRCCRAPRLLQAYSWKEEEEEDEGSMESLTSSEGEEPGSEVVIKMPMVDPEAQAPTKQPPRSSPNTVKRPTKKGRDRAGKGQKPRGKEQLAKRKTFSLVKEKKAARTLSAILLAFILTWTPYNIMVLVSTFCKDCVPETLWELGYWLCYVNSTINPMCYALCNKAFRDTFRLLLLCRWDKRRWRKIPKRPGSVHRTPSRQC
CHO-K1 Ca antag – nonselective inhibitor or artifact in parental CHO-K1 cells | inhibition, % at 3 µM | ATP-induced calcium, Fluo-8 fluorescence | actives 0.6% (n = 360,000) | AID 602250;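 active = inhibition above a per-plate cutoff, the plate's mean sample inhibition plus 3 SD, cut at about 24% in these data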
CHO-K1 Ca ag – nonselective activator or artifact in parental CHO-K1 cells | Fluo-8 calcium fluorescence; scaled to maximal ATP response, vehicle zero | activation, % at 3 µM | AID 602248 | actives 0.48% (n = 360,000); in the data active = activation above about 15%;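 also: untransfected CHO-K1 host cells lacking M1 receptor as counterscreen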
M1 PAM parental – nonselective activator or artifact in parental CHO-K1 calcium assay; ATP EC20, Fluo-8 calcium fluorescence; 0% at ATP EC20, 100% at ATP max; activation, % at 3 µM; actives 0.02% (n = 360,000); AID 602247;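 active = activation above the run cutoff, the mean activation of all test compounds plus 3 SD, cut at about 40% in these data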;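 also: peak over basal fluorescence ratio in a 140 s read after ATP addition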
CHRM1 PAM – potentiates human M1 receptor response to acetylcholine; AID 588819; CHO-K1 hM1, Fluo-8 calcium fluorescence, ACh EC20; 0% = ACh EC20, 100% = maximal ACh; P11229; actives 0.088% (n = 360,000); activation, % at 3 µM; in the data active = activation above about 19%, passing the limit was not always enough
M1 antag – antagonists of human M1 muscarinic receptor | P11229 | CHO-K1 hM1, Fluo-8 calcium fluorescence, ACh EC80 antagonist | inhibition, % at 3 µM | actives 1.3% (n = 360,000) | AID 588852;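 active = percent inhibition above its own plate's cutoff, namely the mean of that plate's compound wells plus 3 SD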;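 also: peak over basal fluorescence ratio during 140 s after agonist addition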
Of the large screens only hits and unclear results are named; the others gave an inactive call. An excerpt weighted towards active compounds, which were near 2.3% of everything screened.

Nc1c2c(nc3sc4c(c13)CCCC4)CCCCC2	M1 antag 36
COc1ccc2c(c1)C13CCN4CC5=CCOC6CC(=O)N2C1C6C5CC43 (configuration not stated)	none
Clc1ccc(C(OCCN2CCCCC2)c2ccccc2)cc1 (configuration not stated)	M1 antag 96
CSCCC(c1nnnn1C1CCCC1)N1CCC(n2c(=O)[nH]c3ccccc32)CC1 (configuration not stated)	none
Cc1ccccc1-[n+]1c(-c2ccccc2)cc(-c2ccccc2)cc1-c1ccccc1	M1 antag 65
CN1CCN(Cc2ccccc2Sc2ccccc2)CC1	M1 antag 100
CSCCC(c1nnnn1C1CCCCC1)N1CCC2(CC1)C(=O)NCN2c1ccccc1 (configuration not stated)	none
COc1ccc(-c2ccc3c(c2)CN(C(=O)C(C)(C)C)Cc2cnnn2-3)cc1	none
CC(Cc1ccccc1Sc1ccccc1)N(C)C (configuration not stated)	M1 antag 98
COC(=O)N1Cc2ccccc2-n2nncc2C1	none
CCOC(=O)[C@]12Cc3ccc(C)cc3[C@H]1N(C1CCCCC1)C(=O)c1cc(OC)ccc12	none (no result: M1 ag, CHRM1 PAM, M1 antag)
COc1ccc(-c2cc(-c3ccccc3)[n+](C)c(-c3ccccc3)c2)cc1	none
CN1CCN(CCOC2c3ccccc3CSc3ccc(Cl)cc32)CC1 (configuration not stated)	M1 antag 99
N#CC(c1cccnc1)N1CCOCC1 (configuration not stated)	none
CSc1ccc(CN2CCN(Cc3ccccc3Cl)CC2)cc1	none
CCn1ccnc1CN1CCCC(C(=O)c2cccc(C(F)(F)F)c2)C1 (configuration not stated)	M1 antag 78
O=C(O)c1ccc(-[n+]2c(-c3ccccc3)cc(-c3ccccc3)cc2-c2ccccc2)cc1	none
CC(C)Cc1nnc(NC(=O)CCC(=O)N2CCN(CCOC(c3ccccc3)c3ccccc3)CC2)s1	none
Clc1ccc2c(c1)C(OC1CN3CCC1CC3)c1ccccc1CS2 (configuration not stated)	M1 antag 100
CN1Cc2cnnn2-c2ccccc2C1c1ccccc1 (configuration not stated)	none
O=C(c1cccc(C(F)(F)F)c1)C1CCCN(Cc2ncc[nH]2)C1 (configuration not stated)	none
Cc1cc([N+](=O)[O-])c2ccccc2[n+]1[O-]	none
CN1OCC2Cn3c(nc4ccccc43)C21 (configuration not stated)	CHRM1 PAM 27
COc1ccc(-[n+]2c(-c3ccccc3)cc(-c3ccc(C)cc3)cc2-c2ccccc2)cc1	M1 antag 86
N=Cc1c(O)n(-c2ccc(C34CC5CC(CC(C5)C3)C4)cc2)c(=O)[nH]c1=O	none
O=C(Nc1cccc(C(F)(F)F)c1)OC1CN2CCC1CC2 (configuration not stated)	M1 antag 102
CC(=O)N1CCC(N2CCCC(C(=O)c3cccc(Cl)c3)C2)CC1 (configuration not stated)	M1 antag 48
CN1C(=O)N(C)C(=O)C(NS(=O)(=O)c2ccc(N)cc2)(c2ccccc2)C1=O	none
Cc1c(CCC(=O)N2C[C@H]3C[C@@H](C2)c2cccc(=O)n2C3)c(=O)oc2c(C)c(O)ccc12	none
CN1C2CCC1C(COC(=O)c1ccccc1)C(O)C2 (configuration not stated)	none
O=C(Nc1ccncc1)c1cccn(Cc2ccccc2)c1=O	CHO-K1 Ca ag 32
CCN(CC)c1ccc(CN2CC=C(c3ccc(F)cc3)CC2)cc1	M1 antag 37
CC1(C)CCCN1CCC(C(N)=O)(c1ccccc1)c1ccccc1	M1 antag 99
CC(C)COC(=O)N1Cc2ccccc2-n2nncc2C1	none
CC(CC(C#N)(c1ccccc1)c1ccccc1)N1CCOCC1 (configuration not stated)	M1 antag 99
COc1ccc(CN2CC=C(c3ccc(F)cc3)CC2)cc1Br	M1 antag 46
CN1C2CCC1CC(OC(c1ccccc1)c1ccccc1N)C2 (configuration not stated)	M1 antag 99
CC(C)(C)c1ccc(C(=O)C2CCCN(C3CCC3)C2)cc1 (configuration not stated)	M1 antag 52
O=C(Cc1ccccc1)OCCN1CCCCC1	M1 antag 34
COc1ccc(OC(=O)N(C)C[C@H]2OCc3cnnn3CCCC(=O)N([C@H](C)CO)C[C@H]2C)cc1	none
Cc1nc(C)c(C(=O)NN=Cc2ccc(N(CCCl)CCCl)cc2)s1	none
c1ccc2c(c1)Sc1ccccc1N2CC1CN2CCC1CC2 (configuration not stated)	M1 antag 99
CCC(C)(O)C(=O)OC1C(=O)OC2CC3C(C)=CC(O)C(O)C3(C)C3C4(O)OCC23C1C(C)C4O (configuration not stated)	none
Oc1ccccc1-[n+]1c(-c2ccccc2)cc(-c2ccccc2)cc1-c1ccccc1	none
CSCCC(c1nnnn1C1CCCCC1)N1CCC(n2c(=O)[nH]c3ccccc32)CC1 (configuration not stated)	M1 antag 34
COc1ccccc1Sc1ccccc1CC(C)N (configuration not stated)	none
Oc1cccc(/C=N/NP(=S)(c2ccccc2)c2ccccc2)c1	CHO-K1 Ca antag 25
CC(Cc1ccccc1Sc1ccc(O)cc1)N(C)C (configuration not stated)	M1 antag 83
CC(=O)OC1CCC2(C)C(CCC3C4CC(N5CC5)C(C(C)=O)C4(C)CC(=O)C32)C1 (configuration not stated)	none
CCCOC(=O)c1ccc(-[n+]2c(-c3ccccc3)cc(-c3ccccc3)cc2-c2ccccc2)cc1	M1 antag 45
Nc1c2c(nc3sc4c(c13)CCCC4)CCCC2	none
CCOC(=O)[C@]12Cc3cc(Cl)ccc3[C@H]1N(C1CCCCC1)C(=O)c1cc(OC)ccc12	CHO-K1 Ca antag 33 (no result: M1 ag, CHRM1 PAM, M1 antag)
Cc1nn(Cc2ccccc2)c(Cl)c1C(=O)NC1CCCc2ccccc21 (configuration not stated)	none
c1ccc(C(OCCN2CCN(c3ncccn3)CC2)c2ccccc2)cc1	M1 antag 48
CC(C)N(CCC(C(N)=O)(c1ccccc1)c1ccccn1)C(C)C (configuration not stated)	none
CCOC(=O)c1ccc(N=Cc2c(O)n(-c3ccc(OC)cc3)c(=S)[nH]c2=O)cc1	M1 antag 34
CNC(=O)Oc1cccc(-c2cn3cc(Cl)ccc3n2)c1	CHRM1 PAM 27
